Experimental data reported in PubChem BioAssay (NCATS).
Records with an inconclusive call do not appear. Where a call stands in place of a potency, no number is given. A number with no mark means an inactive call. Active and inactive are the calls of the source. Calls follow the shape of the dose curve; as a rule, active = well fitted curve in the direction sought with a large enough effect; inconclusive = small, poorly fitted or top-dose-only effect, or another doubt; inactive = no such curve, though single readings can be large; an effect the other way counts as inactive or inconclusive.

Tests used:
[1] = biological target: Cellular tumor antigen p53 (Homo sapiens) (UniProt P04637); test: Primary qHTS for small molecule compounds that upregulate eGFP-tagged delta133p53alpha (in N-terminal) cells. (AID 2060322); settings: NCI-H358 eGFP-delta133p53alpha fluorescence, 24 h; activation: stronger effect = higher value; also: nearly all actives have a fitted effect of over 75% in size; also: potency is read from the fitted curve at half-maximal effect; as to activation: series mostly up to about 56 µM
Summary of the method: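 NCI-H358 cells pre-induced 24 h with 10 ng/ml doxycycline to express N-terminal eGFP-delta133p53alpha, then dosed 24 h at 37C without doxycycline; fixed, Hoechst-stained, GFP intensity by laser scanning cytometry, normalized to DMSO (0%) and 57.5 uM 5-azacytidine (100%).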

[2] = biological target: Aldehyde dehydrogenase, mitochondrial (Homo sapiens) (UniProt P05091); test: qHTS for Inhibitors of the Aldehyde Dehydrogenase Family (ALDH2) Primary screen (AID 2061308); also: nearly all actives have a fitted effect of over 55% in size
[3] = biological target: Retinaldehyde dehydrogenase 3 (Homo sapiens) (UniProt P47895); test: qHTS for Inhibitors of the Aldehyde Dehydrogenase Family (ALDH1A3) Primary screen (AID 2061315)

Chain of Cellular tumor antigen p53 (Homo sapiens) (P04637 whole entry, looked up): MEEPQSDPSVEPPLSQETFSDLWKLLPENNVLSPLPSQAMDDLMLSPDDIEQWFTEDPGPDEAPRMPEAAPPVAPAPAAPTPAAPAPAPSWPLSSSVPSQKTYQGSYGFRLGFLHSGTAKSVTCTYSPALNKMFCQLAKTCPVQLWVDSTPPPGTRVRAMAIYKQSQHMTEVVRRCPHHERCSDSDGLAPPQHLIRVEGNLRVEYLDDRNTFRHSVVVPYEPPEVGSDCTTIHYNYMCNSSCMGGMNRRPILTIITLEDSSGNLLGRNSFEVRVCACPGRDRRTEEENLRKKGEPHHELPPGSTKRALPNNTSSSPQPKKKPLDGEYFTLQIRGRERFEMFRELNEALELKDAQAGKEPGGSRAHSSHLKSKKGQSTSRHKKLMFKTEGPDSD

## CC(C)Oc1ccc(-c2nc(-c3cccc4c3CCC4NCCC(=O)O)no2)cc1C#N (stereo not drawn)
[1]
  activation: 0%
[2]
  Potency: inactive
[3]
  Potency: inactive

## COC1C(O)C(OC2CCC3(C)C(CCC45CCC6C7(COC(=O)C7)OC4(O)C6(C)CCC35)C2)OC(C)C1OC1OC(CO)C(OC2OC(CO)C(O)C(O)C2O)C(O)C1O (stereo not drawn)
[1]
  activation: 1.53%
[2]
  Potency: inactive
[3]
  Potency: inactive

## CC1(C)CC[C@]2(C(=O)O[C@@H]3O[C@H](CO)[C@@H](O)[C@H](O)[C@H]3O)CC[C@]3(C)C(=CCC4[C@@]5(C)CC[C@H](O[C@@H]6O[C@H](C(=O)O)[C@@H](O)[C@H](O)[C@H]6OC6OC(CO)C(O)C(O)C6O)C(C)(C)C5CC[C@]43C)[C@@H]2C1 (stereo partly drawn)
[1]
  activation: -5.36%
[2]
  Potency: inactive
[3]
  Potency: inactive

## CC1(CO)CC2C(O)C3=C(CC(C)(O)C2C1)C(=O)OC3 (stereo not drawn)
[1]
  activation: -12.2%
[2]
  Potency: inactive
[3]
  Potency: inactive

## CC(CCC1(O)OC2CC3C4CCC5CC(O[C@@H]6O[C@H](CO)[C@@H](O)[C@H](O)[C@H]6O[C@@H]6O[C@@H](C)[C@H](O)[C@@H](O)[C@H]6O)C(O)CC5(C)C4CCC3(C)C2C1C)CO[C@@H]1O[C@H](CO)[C@@H](O)[C@H](O)[C@H]1O (stereo partly drawn)
[1]
  activation: 9.82%
[2]
  Potency: inactive
[3]
  Potency: inactive

## C=C1C(=O)O[C@@H]2[C@H]1CCC(C)=C1CCC(=O)O[C@]12C
[1]
  Potency: 12 µM (active)
[2]
  Potency: inactive
[3]
  Potency: inactive
